The list is not random: actives were taken first. Their share in the collection is about 12%.
G9a block: G9a (human) methyltransferase inhibition | Q96KQ7 | G9a H3K9 monomethylation, AlphaScreen, 2 h | Potency, µM (top dose mostly 102 µM), actives largely listed as inhibitors | actives 8.8% (n = 350,000) | AID 504332; note: nearly all actives have a fitted effect of over 75% in size
Target sequence (Q96KQ7 913-1193 limits assumed): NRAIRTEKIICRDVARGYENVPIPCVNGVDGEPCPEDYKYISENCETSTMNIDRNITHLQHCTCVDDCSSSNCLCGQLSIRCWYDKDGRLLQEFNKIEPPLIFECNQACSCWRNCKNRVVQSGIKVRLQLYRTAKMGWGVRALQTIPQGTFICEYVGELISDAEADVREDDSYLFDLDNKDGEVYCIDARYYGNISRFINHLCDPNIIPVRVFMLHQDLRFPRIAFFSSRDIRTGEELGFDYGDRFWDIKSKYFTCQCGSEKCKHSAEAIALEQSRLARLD
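G9a (20 nM) preincubated 15 min RT with compounds, then 500 nM biotinylated H3K9 peptide and 20 uM SAM added; 2 h RT reaction. Monomethyl-H3K9 product detected by AlphaScreen with anti-H3K9me1 antibody, streptavidin donor and anti-rabbit IgG acceptor beads.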
BAZ2B block: inhibitors of human BAZ2B bromodomain; AID 504333; AlphaScreen BAZ2B-H3K14Ac peptide displacement; Potency, µM (doses to about 114 µM), actives largely listed as inhibitors; actives 4.4% (n = 360,000); Q9UIF8; note: nearly all actives have a fitted effect of over 60% in size
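AlphaScreen displacement: compounds (up to 110uM) incubated 30 min at room temperature with a preformed 50 nM BAZ2B/50 nM biotinylated H3K14Ac peptide complex in PBS pH 7.4 with Tween-20. Donor and acceptor beads at 10 ug/mL final added, 20 min light-protected before reading.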
JMJD2A Tudor inh: blocks the human JMJD2A Tudor domain; AlphaScreen JMJD2A-Tudor / H3K4me3 peptide binding; Potency, µM (top dose mostly 114 µM), hits mostly inhibitors; actives 4.4% (n = 390,000); AID 504339; note: nearly all actives have a fitted effect of over 50% in size
HP1b chromo inh: blocks HP1-beta chromodomain binding to methylated histone tails. actives 0.56% (n = 390,000). P83916. AlphaScreen HP1-beta / biotin-H3K9me3 peptide binding. Potency, µM (series often up to 114 µM), most hits filed as inhibitors; note: nearly all actives have a fitted effect of over 70% in size
Target sequence (P83916 whole entry, looked up): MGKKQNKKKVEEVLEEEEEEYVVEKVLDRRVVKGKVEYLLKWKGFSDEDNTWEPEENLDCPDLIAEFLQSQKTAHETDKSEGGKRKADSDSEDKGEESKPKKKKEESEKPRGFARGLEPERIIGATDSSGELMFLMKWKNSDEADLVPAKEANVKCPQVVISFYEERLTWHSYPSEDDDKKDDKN
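AlphaScreen: HP1-beta (50 nM) preformed 30 min with biotin-H3(1-18)K9me3 peptide (50 nM) in PBS pH 7.4, 0.01% Tween-20. Compound added for 30 min at RT, then streptavidin donor/nickel chelate acceptor beads (10 ug/mL) for 30 min.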
Sfp inh: inhibitors of Bacillus subtilis Sfp phosphopantetheinyl transferase. Potency, µM, usual class: inhibitors. actives 3.5% (n = 310,000). Biochemical Sfp PPTase activity, qHTS. AID 1490. Q9F4F7;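 note: the enzyme is Sfp with the accession as filed and its product quenches rhodamine fluorescence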
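Reaction rates are the 30-min fluorescence difference (ex 525, em 598 nm) in wells containing 15 nM Sfp, 5 uM rhodamine-CoA and 12.5 uM BHQ-2-YbbR at pH 7.6 with 10 mM MgCl2.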
L3MBTL1 block: inhibitors of human L3MBTL1; Q9Y468; AlphaScreen L3MBTL1–H3K9me1 peptide binding; Potency, µM (series often up to 57.1 µM), usual class: inhibitors; actives 0.66% (n = 230,000); note: nearly all actives have a fitted effect of over 60% in size
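Read-out is AlphaScreen signal from streptavidin donor and nickel chelate acceptor beads (10 ug/mL final each) bridging L3MBTL1 (50 nM) and biotinylated K9-monomethylated H3(1-15) peptide (75 nM), after 30 min compound exposure at room temperature.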
A number is an active result; - = inactive; ? = inconclusive; . = no result given; ! = a repeat was not active; [ ] = remark or other dose. Calls come from the whole dose curve; as a rule, active = well fitted curve in the direction sought with a large enough effect; inconclusive = small, poorly fitted or top-dose-only effect, or another doubt; inactive = no such curve, though single readings can be large; an effect the other way counts as inactive or inconclusive.

SMILES	G9a block	BAZ2B block	JMJD2A Tudor inh	HP1b chromo inh	Sfp inh	L3MBTL1 block
COc1ccccc1OCCNC(=O)Cc1ccc(S(=O)(=O)N2CCOCC2)s1	-	-	-	-	.	-
COC(=O)c1ccc(OC(=O)C2CSC3(C)CCC(=O)N23)cc1 (stereo not drawn)	56µM	-	-	-	.	-
CCOC(=O)c1sc2ncnc(N3CCN(C)CC3)c2c1C	?	-	-	-	-	-
Cc1nc2sc(C(c3ccco3)N3CCC(C)CC3)c(O)n2n1 (stereo not drawn)	?	-	-	-	15.8µM	-
COCCN(Cc1nc2ccccc2c(=O)[nH]1)C(=O)COc1cccc(C(C)=O)c1	-[12.7 µM]	-	-	-	.	-
CCOc1cc(/C=C2/NC(=O)N(Cc3ccccc3F)C2=O)ccc1O	-	-	-	-	-	-
CCCS(=O)(=O)N1CCN(c2cc3c(cc2[N+](=O)[O-])n(C)c(=O)n3C)CC1	-	56µM	-	-	-	.
Cc1ccc(C2C(C(=O)c3cc4ccccc4o3)=C(O)C(=O)N2CCN(C)C)o1 (stereo not drawn)	.	.	-[11.4 µM]	-	.	.
COc1ccc(S(=O)(=O)Nc2nnc(Cc3ccc(OC)c(OC)c3)s2)cc1	-	-	-	-	50µM	-
COc1cc(OC)c(NC(=O)CCCn2nc(C)c3sc4ccccc4c3c2=O)cc1Cl	14.1µM	?	?	-	.	.
CN(C)N(C(=O)c1cc(-c2cccs2)nn1-c1ccccc1)C1CCS(=O)(=O)C1 (stereo not drawn)	18µM	-	-	-	.	-
S=C(NCc1ccccn1)Nc1ccccc1	-	79µM	-	-	-	-
CC(C)=C[C@@H]1C[C@H](C)[C@H]2CC[C@H](C)c3c(O)c(O)c(C)c1c32	-[0.501 µM]	56µM	40µM	?	.	-
CC1CCCN(CCOc2ccc(Br)cc2)C1 (stereo not drawn)	10µM	?	20µM	-	?	-
Cc1cc(O)c(C=Nc2ccc(Cl)cn2)c(=O)o1	-[12.7 µM]	?	32µM	-	?	.
O=S(=O)(Nc1ccc(N2CCCCC2)cc1)c1cccc2cccnc12	15.8µM	?	-	?	-	-
COc1ccc(OC)c(C(=O)CN2C(=O)N(c3ccc(C)cc3)S(=O)(=O)c3ccccc32)c1	-	-	-	-	.	.
Cc1ccc(Cl)cc1N1CCN(C(=O)CSc2ccsc2[N+](=O)[O-])CC1	50.1µM	50.1µM	?	-	-	?
Cc1c(C(=O)O)[nH]c2ccc([N+](=O)[O-])cc12	?	79µM	79µM	?	-	-
O=C(Nc1ccccc1)C(=O)c1c[nH]c2ccccc12	-	-	-	-	-	-
COc1cccc(OCC(O)CN2CCN(c3ccc(F)cc3)CC2)c1 (stereo not drawn)	-[2.33 µM]	?	-	-	-	.
COC(=O)c1ccc([C@@H]2Nc3c(OC)ccc(C)c3[C@@H]3C=CC[C@@H]32)cc1	3.16µM	?	?	-	.	.
Cc1n[nH]c(=S)n1Cc1ccccc1	35µM	-	?	-	-	-
O=C(NCc1ccc(F)cc1)C(c1cccnc1)N(C(=O)c1csnn1)c1ccccc1 (stereo not drawn)	-	-	-	-	-	.
COc1ccc(-n2c(=O)c(-c3cccs3)nc3cnc(N4CCNCC4)nc32)cc1	-[12.7 µM]	.	.	.	?	.
SMILES	G9a block	BAZ2B block	JMJD2A Tudor inh	HP1b chromo inh	Sfp inh	L3MBTL1 block
O=C(OCC#CCSc1nnc(-c2ccccc2Cl)o1)c1ccc(F)cc1	.	.	-	.	.	.
CC1=C(/C=C/C(C)=C/C=C/C(C)=C\C(=O)O)C(C)(C)CCC1	-[12.7 µM]	.	-	-	-	.
COc1ccc(-c2csc(N(CCCN3CCOCC3)C(=O)CCl)n2)cc1	35µM	?	?	-	?	-
CNS(=O)(=O)c1cn(CC(=O)Nc2ccc(OC)cc2OC)cc1S(=O)(=O)NC	-	-	-	-	.	.
N#Cc1ccc(NC(=O)Nc2ccc(Cl)cc2)cc1	-	-	-[11.4 µM]	-	-	-
Cc1ccsc1/C=N\NC(=O)CCc1c(C)n[nH]c1C	-	-	-	-	-	-
COCC(=O)Nc1sc2c(c1C(=O)OC)CCCC2	-	-	-	-	-	-
CCC(C)(C)C1CCC(=NNC(=S)Nc2cccnc2)CC1 (stereo not drawn)	7.9µM	?	45µM	-	?	-
N#C/C(=C\c1ccc(O)c(O)c1)S(=O)(=O)c1ccccc1	3.16µM	10µM	?	?	-	?
O=C(CC(c1ccccc1)c1ccccc1)Nc1ccc(O)cc1	.	-	-	-	-	.
CCS(=O)(=O)Nc1ccc(Cc2ccc(NS(=O)(=O)CC)cc2)cc1	50µM	-	-	-	-	.
Cc1ccc(-n2c(C)cc(C(=O)Cn3nc(C(=O)O)c4ccccc4c3=O)c2C)cc1	79.4µM	-	?	-	-	-
Cc1cccc2sc(N(CCN(C)C)C(=O)/C=C/c3cccs3)nc12	?	-	?	-	32µM	-
CCOC(=O)c1c(N)sc(C(=O)OC)c1C	.	-	-	-	56.2µM	-
CCC1(c2ccc(F)cc2)NC(=O)N(CC(=O)c2cc(C)n(C3CC3)c2C)C1=O (stereo not drawn)	50µM	-	-	-	.	-
CCC1(c2ccccc2)NC(=O)N(CC(=O)Nc2ccc(Cl)c(S(=O)(=O)N3CCCCC3)c2)C1=O (stereo not drawn)	-[12.7 µM]	-	-	-	.	-
COc1cc(/C=N/NC(=O)CC#N)cc(Br)c1O	-	50µM	35µM	?	-	?
O=C(Nc1ccc(F)cc1)C1CCN(C(=O)c2ccc(F)cc2)CC1	-[2.33 µM]	-	-	-	.	-
Cc1cc(C)c2c(N=NN3CCOCC3)[nH]nc2n1	8.9µM	-	-	-	-	-
CCCc1nc2nc(C)c(NS(=O)(=O)c3ccc(C(C)(C)C)cc3)c(=O)n2[nH]1	79.4µM	-	-	-	-	.
O=C(CCC1CCCC1)N1CCC(N2CCCCCC2)CC1	?	56µM	4µM	?	-	-
COc1ccc(-c2ccc(SCC(=O)c3ccc(F)cc3)nn2)cc1OC	35µM	-	-	-	-	-
CCCc1c(O)nc(SCCN(CC)CC)[nH]c1=O	-[12.7 µM]	-	-	-	-	.
CC(=O)Nc1c(C)nn(-c2ccccc2)c1N1CCC(C(=O)Nc2cccc(C(F)(F)F)c2)CC1	-	-	-	-	.	.
CSc1ccccc1NC(=O)c1ccc(N2CC3CC(C2)c2cccc(=O)n2C3)c(NC(=O)c2cccnc2)c1 (stereo not drawn)	71µM	-	-	-	-	.
COc1ccccc1C(=O)NNc1ncc(C)s1	39.8µM	-	-	-	39.8µM	-
CC(=O)c1ccc(S(=O)(=O)N2CCN(C(=O)CSc3ccc(F)cc3)CC2)cc1	-	-	-	-	-	.
O=C1S/C(=C/c2ccc(N3CCOCC3)o2)C(=O)N1Cc1c(F)cccc1Cl	1.78µM	-	-	-	4.47µM	.
CCCN1CCC(NC(=O)Nc2ccc([N+](=O)[O-])cc2)CC1	-[12.7 µM]	-	-	-	-	-
